Compound activity (PubChem BioAssay)
Coupling enz – counter-screen for Giardia aldolase inhibitors: coupling enzyme system; activity change, negative = inhibition, % at 58.2 µM, hits read low; actives 0.67% (n = 290,000); coupling enzyme system counterscreen, AmpLite Red fluorescence; in the data active = activity change below about -30%; also: % is scaled to controls: 0 for no effect and ±100 for the full control effect
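Counterscreen of the coupled detection system alone, without aldolase: glyceraldehyde-3-phosphate coupling enzymes plus AmpLite Red readout. Compounds at 57.5 uM final, 10 min RT preincubation, 20 min RT reaction, fluorescence 525/598 nm.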
TrxR1 substrate – is turned over as a substrate by rat TrxR1. AID 588456. actives 0.01% (n = 390,000). Potency, µM (doses to about 114 µM), inactives show at the highest dose activity change, negative = substrate turnover. O89049. purified TrxR1 substrate turnover, NADPH consumption readout; also: potency is read from the fitted curve at half-maximal effect; % is scaled to controls: 0 for no effect and ±100 for the full control effect; nearly all actives have a fitted effect of over 50% in size
Target sequence (O89049 whole entry, looked up): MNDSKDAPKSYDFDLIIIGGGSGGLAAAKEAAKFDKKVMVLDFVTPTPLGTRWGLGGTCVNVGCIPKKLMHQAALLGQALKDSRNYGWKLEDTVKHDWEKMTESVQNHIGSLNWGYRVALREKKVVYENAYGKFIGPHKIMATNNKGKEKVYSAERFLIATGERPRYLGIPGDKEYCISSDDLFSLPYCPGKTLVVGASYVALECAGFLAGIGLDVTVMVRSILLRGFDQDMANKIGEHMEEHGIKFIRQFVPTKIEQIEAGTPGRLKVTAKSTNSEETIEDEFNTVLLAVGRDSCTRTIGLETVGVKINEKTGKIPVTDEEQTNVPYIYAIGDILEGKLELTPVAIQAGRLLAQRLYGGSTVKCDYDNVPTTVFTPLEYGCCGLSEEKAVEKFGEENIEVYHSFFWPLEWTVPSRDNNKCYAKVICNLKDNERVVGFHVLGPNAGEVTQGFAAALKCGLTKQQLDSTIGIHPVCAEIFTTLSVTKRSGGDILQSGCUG
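Rat TrxR1, dispensed at 90 nM, was prereduced with 400 uM NADPH (final) for 5 min at ~22 deg C, then incubated with compound 15 min before 400 uM selenite. A first-read NADPH fluorescence drop versus no-compound background flagged substrates.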
Eya2 inh – Eya2 (human) phosphatase inhibition; actives 0.006% (n = 330,000); Potency, µM (top dose mostly 76.9 µM), for the others: at the top dose activity, negative = inhibition, hits mostly inhibitors; recombinant Eya2, OMFP fluorescence dephosphorylation (OMFP is methylfluorescein phosphate); O00167; also: potency is read from the fitted curve at half-maximal effect; % is scaled to controls: 0 for no effect and ±100 for the full control effect
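Eya2 (0.2 uM) preincubated 10 min at ambient with compound, then OMFP substrate added at 50 uM; 10 min reaction in 50 mM HEPES pH 7.5, 50 mM NaCl, 5 uM MgCl2, 0.05% BSA, 1 mM DTT. Fluorescence read at Ex 485/Em 525 nm.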
mIDH1 inhibitor – human IDH1 R132H inhibition; O75874; actives 0.093% (n = 390,000); AID 602179; IDH1-R132H enzyme, NADPH consumption, diaphorase/resazurin fluorescence; Potency, µM (top dose mostly 76.6 µM), for the others: top-dose activity change, negative = inhibition, most hits filed as inhibitors; also: potency is read from the fitted curve at half-maximal effect; % is scaled to controls: 0 for no effect and ±100 for the full control effect; nearly all actives have a fitted effect of over 65% in size
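IDH1-R132H (0.5 ug/mL) preincubated 30 min with compound, then NADPH (0.016 mM) and alpha-KG (2 mM) added; 80 min at RT, pH 7.5. Remaining NADPH coupled via diaphorase/resazurin to fluorescence (540/590 nm); concentration-response curves normalized to no-enzyme control.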
rTrxR1 inhibitor – inhibitors of rat thioredoxin reductase 1; actives 1% (n = 390,000); O89049; Potency, µM (titrated, usually from 114 µM), for inactives: top-dose activity change, negative = inhibition, hits mostly inhibitors; AID 588453; recombinant rTrxR1, NADPH fluorescence consumption, selenite substrate; also: potency is read from the fitted curve at half-maximal effect; % is scaled to controls: 0 for no effect and ±100 for the full control effect; nearly all actives have a fitted effect of over 65% in size
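Rat TrxR1 (90 nM in the dispensed reagent) was pre-reduced with 400 uM NADPH for 5 min at room temperature, then incubated with compound for 15 min. After 400 uM selenite was added, NADPH fluorescence (Ex 340/Em 450 nm) was followed for 8 min.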
IDH1 autofl – autofluorescence interference, mutant IDH1 hit counter-screen. shares compounds with mIDH1 inhibitor. Resorufin detection reagent fluorescence interference, cell-free. inhibition of signal, % at 51.2 µM. 750 tested, under 10 active. AID 623980;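 also: 0% = wells with normal resorufin and full inhibition = wells lacking resorufin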
WT IDH1 inh – inhibits human wild-type IDH1, mutant selectivity check; shares compounds with mIDH1 inhibitor; WT IDH1 enzyme, NADPH diaphorase/resazurin fluorescence; Potency, µM (top dose mostly 115 µM), without a hit: at the highest dose activity change, negative = inhibition, usual class: inhibitors; actives 9% (n = 750);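 also: potency is read from the fitted curve at half-maximal effect; 0% = full WT IDH1 enzyme control and full inhibition = no enzyme wells; nearly all actives have a fitted effect of over 55% in size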
mIDH1 confirm – confirmation of human mutant IDH1 inhibitors; shares compounds with mIDH1 inhibitor; IDH1 R132H enzyme, NADPH diaphorase/resazurin fluorescence; Potency, µM (highest dose often 76.6 µM), for inactives: at the top dose activity change, negative = inhibition, usual class: inhibitors; actives 83% (n = 750); AID 624002; also: potency is read from the fitted curve at half-maximal effect; nearly all actives have a fitted effect of over 50% in size
* marks the source's active call; other numbers are inactive results; u = inconclusive; x = no result shown; [ ] = another dose, or the depositor's remark. The list is not random: actives were taken first. Their share in the collection is about 1.5%. Unless noted, calls follow the shape of the dose curve; as a rule, active = well fitted curve in the direction sought with a large enough effect; inconclusive = small, poorly fitted or top-dose-only effect, or another doubt; inactive = no such curve, though single readings can be large; an effect the other way counts as inactive or inconclusive.

SMILES	Coupling enz	TrxR1 substrate	Eya2 inh	mIDH1 inhibitor	rTrxR1 inhibitor	IDH1 autofl	WT IDH1 inh	mIDH1 confirm
CNc1ccc(Br)cc(C(=O)/C=C/c2ccc(OC)cc2)c1=O	-29	0%[57.1 µM]	4%	9%	-66%	x	x	x
COc1ccc(Br)cc1CN(C)C(=O)c1ccccc1SCC(=O)N1CCCC1	x	5%[57.1 µM]	x	46µM*	15%[57.1 µM]	-2	9%	35µM*
COC1=C(Nc2ccccc2OC)C(=O)c2ccccc2C1=O	-27	2%[57.1 µM]	u	9%	12%[57.1 µM]	x	x	x
CCOc1ccccc1N(C(=O)c1snc(C(N)=O)c1N)C(C(=O)NC1CCCC1)c1cccs1 (centres undefined)	0	8%[57.1 µM]	-11%	u	15%[57.1 µM]	4	4%	u
Cc1cccc(N(C(=O)c2snc(C(N)=O)c2N)C(C(=O)NC2CCCC2)c2ccc(C)o2)c1 (centres undefined)	0	14%	14%	u	0%	1	8%	25µM*
CC(=O)N1CCc2c(sc3c2c(=O)n(-c2ccccc2Cl)c(=O)n3Cc2cccc(C)c2)C1	x	-2%[57.1 µM]	x	32µM*	9%[57.1 µM]	1	20µM*	16µM*
O=C(C[n+]1ccnc2ccccc21)c1ccc(Br)cc1	x	8%	x	x	8%	x	x	x
CCC[C@@H]1C[C@@]1(CCC)[C@@H](NP(=O)(c1ccccc1)c1ccccc1)c1ccc(C(=O)OC)cc1	-2	9%[57.1 µM]	-10%	u	26%[57.1 µM]	-3	-4%	22µM*
CN1C2CCCC1CC(NC(=O)c1nn(C)c3ccccc13)C2 (centres undefined)	x	39%[57.1 µM]	-2%	x	17%[57.1 µM]	x	x	x
COc1ccc(-c2oc3cc(OC(C)=O)cc(OC(C)=O)c3c(=O)c2OC)cc1	x	21%	x	u	14%	-3	-4%	28µM*
Cc1cc(C(=O)OCC(=O)NC(C)c2ccccc2)c(C)o1 (centres undefined)	0	-2%	7%	1%	7%	x	x	x
O=C(c1ccc(Cl)nc1)c1cccs1	5	-3%[57.1 µM]	11%	1%	-6%[57.1 µM]	x	x	x
Cc1ccsc1C1Nc2ccc3ncccc3c2C2=C1C(=O)CC(C)(C)C2 (centres undefined)	-31*	20%[57.1 µM]	6%	u	24%[57.1 µM]	-19	u	2.8µM*
COc1cc(OC)c(NC(=O)c2cnn(-c3ccccc3)c2-n2cccc2)cc1Cl	x	9%	x	40µM*	9%	-8	-2%	7.1µM*
COc1ccc(NC(=O)CCS(=O)(=O)c2nc(-c3ccc4c(c3)OCO4)cc(C(F)(F)F)n2)cc1	x	-6%	x	16%	u	x	x	x
COc1cc2c(O)c3c(c(-c4ccc5c(c4)OCO5)c2cc1OC)C(=O)OC3	0	22%	0%	u	28%	-3	u	25µM*
COC(=O)C1[C@H]2SC(C)(C)C(C(=O)OC)N2C(=O)N1Cc1ccccc1 (some centres undefined)	x	-3%	x	x	16%	x	x	x
Cc1ccc(C)c(N(C)C(=O)c2cc3c(=O)[nH]c4ccc(C)cc4c3s2)c1	4	3%	19%	21µM*	1%	-3	u	11µM*
CCOc1ccccc1N(C(=O)c1snc(C(N)=O)c1N)C(C(=O)NCc1ccccc1)c1ccc(O)cc1 (centres undefined)	1	41%	-11%	u	22%[57.1 µM]	-1	10%	13µM*
CC(C)C[C@@H](CN1CCC[C@@H]1CN1C(=O)C(=O)NC[C@@H]1Cc1ccccc1)N1C[C@H](Cc2ccc(O)cc2)N(CC2CCCCCC2)C(=O)C1=O	x	1%	x	28µM*	12%	-6	0%	11µM*
COc1ccc(C)cc1N(C(=O)c1snc(C(N)=O)c1N)C(C(=O)NC1CCCC1)c1ccc(F)cc1 (centres undefined)	-5	24%	-6%	u	35%	4	1%	16µM*
O=C1c2[nH]nc(-c3ccccc3O)c2C(c2ccc(F)cc2)N1Cc1ccco1 (centres undefined)	-19	-4%[57.1 µM]	-35%	u	-1%[57.1 µM]	-7	5%	40µM*
CC1(c2ccccc2)O[C@@H]2C[C@H]3[C@@H]4CCC5=CC(=O)C=C[C@]5(C)[C@@]4(F)[C@@H](O)C[C@]3(C)[C@]2(C(=O)CO)O1 (some centres undefined)	0	-8%	10%	29µM*	9%	-6	-14%	5µM*
CCc1ccc(Sc2cc(C(=O)NC(C)CC)c3ccccc3n2)cc1 (centres undefined)	x	-6%[57.1 µM]	x	u	9%[57.1 µM]	-5	-12%	u
CCc1ccc(CNC(=O)CN2C(=O)c3cccnc3Oc3ccc(Cl)cc32)cc1	x	-3%	x	u	11%	-4	1%	-11%
SMILES	Coupling enz	TrxR1 substrate	Eya2 inh	mIDH1 inhibitor	rTrxR1 inhibitor	IDH1 autofl	WT IDH1 inh	mIDH1 confirm
O=C(CCl)N1CCN(S(=O)(=O)c2ccc3c(c2)CCC3)CC1	x	-1%	-9%	46µM*	u	-6	-24%	28µM*
CNc1ccc(C=O)cc1I	x	-5%	x	x	-6%	x	x	x
CNC(=O)/C(C#N)=C/c1c(N(Cc2ccccc2)Cc2ccccc2)nc2c(C)cccn2c1=O	-2	-11%	-19%	52µM*	18%[57.1 µM]	-1	2%	14µM*
Cc1cccc(-c2[nH]c(C(C)(C)C)nc2-c2ccc3nccnc3c2)n1	x	3%[57.1 µM]	4%	x	7%[57.1 µM]	x	x	x
CN(C)Cc1c(O)ccc2ccccc12	-10	16%	2%	2%	u	x	x	x
COc1cc([C@@H]2c3cc4c(cc3[C@@H](O)[C@H]3COC(=O)[C@H]23)OCO4)cc(OC)c1O[Si](C)(C)C(C)(C)C	-3	-4%[57.1 µM]	-9%	28µM*	2%[57.1 µM]	0	u	u
